# Test results taken from PubChem BioAssay.
# Values without a mark were called inactive. Activity calls are given as the source filed them.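 Rule for the calls, unless noted: active = at least 20% inhibition of 6-phosphogluconate dehydrogenase activity; inactive = the rest.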
# System: not listed separately
# Experiment: HCT116 colon cancer cell growth inhibition, primary screen, CellTiter-Glo luminescence, NPC library (AID 1117342;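 active = compounds that lower survival of HCT116 colon cancer cells in the luminescence readout, no numeric limit stated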)
# Conditions: at 20 µM (top of the series)
row,SMILES,inhibition of viability
1,CC(C)(C)c1ccc(O)cc1,7.9%
2,Fc1cc(Br)ccc1CBr,-1.5%
3,CN(C)C(=S)SSC(=S)N(C)C,16.3%
4,COC(=O)C(Cl)C(=O)OC,37.3%
5,COc1ccc2c(c1OC)C(=O)O[C@H]2[C@@H]1c2cc3c(cc2CCN1C)OCO3,19.8%
6,CN1C[C@H](CNC(=O)OCc2ccccc2)C[C@@H]2c3cccc4c3c(cn4C)C[C@H]21,94% (active)
7,O=C1NCN(c2ccccc2)C12CCN(CCCOc1ccc(F)cc1)CC2,59.4% (active)

# System: not listed separately
# Experiment: reduced SW480 viability measured with CellTiter-Glo, NPC library, primary (AID 1117343;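 active = compounds that lower viability of the colon cancer cells in the luminescence readout, with no numeric limit stated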)
# Conditions: CellTiter-Glo luminescence; at 20 µM (top of the series)
row,SMILES,viability decrease (inhibition)
1,CC(C)(C)c1ccc(O)cc1,15.7%
2,Fc1cc(Br)ccc1CBr,5.9%
3,CN(C)C(=S)SSC(=S)N(C)C,62.7% (active)
4,COC(=O)C(Cl)C(=O)OC,-7.9%
5,COc1ccc2c(c1OC)C(=O)O[C@H]2[C@@H]1c2cc3c(cc2CCN1C)OCO3,3.5%
6,CN1C[C@H](CNC(=O)OCc2ccccc2)C[C@@H]2c3cccc4c3c(cn4C)C[C@H]21,101% (active)
7,O=C1NCN(c2ccccc2)C12CCN(CCCOc1ccc(F)cc1)CC2,91% (active)

# System: not listed separately
# Experiment: NPC library primary testing for decreased DLD-1 cell viability via CellTiter-Glo (AID 1117346;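 active = compounds that lower survival of DLD-1 colon cancer cells in the luminescence readout, no cutoff given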)
# Conditions: DLD-1 viability, CellTiter-Glo luminescence; at 20 µM (top of the series)
row,SMILES,viability decrease (inhibition)
1,CC(C)(C)c1ccc(O)cc1,4.65%
2,Fc1cc(Br)ccc1CBr,9.1%
3,CN(C)C(=S)SSC(=S)N(C)C,59.7% (active)
4,COC(=O)C(Cl)C(=O)OC,3.4%
5,COc1ccc2c(c1OC)C(=O)O[C@H]2[C@@H]1c2cc3c(cc2CCN1C)OCO3,-6.5%
6,CN1C[C@H](CNC(=O)OCc2ccccc2)C[C@@H]2c3cccc4c3c(cn4C)C[C@H]21,92.2% (active)
7,O=C1NCN(c2ccccc2)C12CCN(CCCOc1ccc(F)cc1)CC2,87.1% (active)

# Target: 6-phosphogluconate dehydrogenase, decarboxylating (Homo sapiens) (UniProt P52209)
# Sequence (P52209 whole entry, looked up): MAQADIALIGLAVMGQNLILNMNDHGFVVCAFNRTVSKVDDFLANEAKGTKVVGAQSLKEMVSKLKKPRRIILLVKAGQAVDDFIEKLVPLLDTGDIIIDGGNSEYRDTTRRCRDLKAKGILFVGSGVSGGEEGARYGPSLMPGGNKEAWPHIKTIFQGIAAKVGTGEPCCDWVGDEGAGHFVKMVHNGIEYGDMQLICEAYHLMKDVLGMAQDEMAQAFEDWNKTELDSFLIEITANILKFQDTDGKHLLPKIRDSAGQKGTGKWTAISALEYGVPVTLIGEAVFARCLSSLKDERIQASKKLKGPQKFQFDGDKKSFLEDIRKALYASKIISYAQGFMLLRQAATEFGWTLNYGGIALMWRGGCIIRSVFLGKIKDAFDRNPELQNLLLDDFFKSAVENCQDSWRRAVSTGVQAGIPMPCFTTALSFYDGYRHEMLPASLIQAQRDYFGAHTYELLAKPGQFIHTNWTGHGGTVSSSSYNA
# Experiment: inhibition of human phosphogluconate dehydrogenase – biochemical, recombinant enzyme, NADPH absorbance, primary screen (AID 1159550)
# Conditions: recombinant 6PGD, NADPH absorbance 341 nm; at 10 µM; stronger effect = higher value
row,SMILES,inhibition
1,Cc1ccc2cc3c(ccc4ccccc43)c3c2c1CC3,-6.1%
2,ClC1=C(Cl)[C@]2(Cl)[C@H]3[C@H]([C@@H]4C=C[C@H]3C4)[C@@]1(Cl)C2(Cl)Cl,6.64%
3,CC(=O)O[C@@H]1[C@H]2CC[C@H]3[C@@](C)(O)[C@@H]4C[C@H](O)C(C)(C)[C@@]4(O)[C@H](O)C[C@@]13C[C@@]2(C)O,8.37%
4,C[C@]12CC[C@@H](OS(=O)(=O)O)C[C@@H]1CC[C@@H]1[C@@H]2CC[C@]2(C)C(=O)CC[C@@H]12,5.35%
5,CCCCSP(=O)(SCCCC)SCCCC,10.6%
6,CCC(=O)Nc1ccc(Cl)c(Cl)c1,-20.3%
7,CC1=CC(=O)C2=C(C)C[C@H](O)[C@H]3[C@H](C)C(=O)O[C@@H]3C12 (stereo not given in full),-7.67%
8,CC[C@H]1/C=C\C=C\C[C@H](C)[C@@H](O)[C@](C)(O)C(=O)[C@H](C)[C@@H](O)C(C)C(=O)[C@H](C)[C@H](O)[C@@H](C)/C=C/C(=O)OC2C(C)[C@H](CC1)O[C@@]1(CC[C@@H](C)[C@@H](CC(C)O)O1)[C@@H]2C (stereo not given in full),-4.41%
9,CO[C@H]1[C@H](O)[C@H](O[C@H]2CC[C@@]3(C=O)[C@H](CC[C@@H]4[C@@H]3CC[C@]3(C)[C@@H](C5=CC(=O)OC5)CC[C@]43O)C2)O[C@@H](C)[C@@H]1O,-22%
10,Cn1c(=O)c2c(ncn2CCCl)n(C)c1=O,-2.23%
11,O=S1OCC2C(CO1)C1(Cl)C(Cl)=C(Cl)C2(Cl)C1(Cl)Cl (stereo not given),5.97%
12,CCOP(=S)(OCC)SCSCC,7.84%
13,Clc1ccc(Cl)cc1,7.33%
14,CC1(C)C(O)CC(O)C2(C)C1CC(O)C1(C)C2CCC2(C)C(c3ccoc3)OC(=O)C3OC321 (stereo not given),-7.21%
15,c1cncc([C@@H]2CCCCN2)c1,4.92%
16,C[C@@H]1CC[C@@]2(OC1)O[C@H]1[C@@H](O)[C@H]3[C@@H]4CC[C@H]5C[C@@H](O[C@@H]6O[C@H](CO)[C@H](O[C@@H]7O[C@H](CO)C(O)[C@H](O[C@@H]8OC[C@@H](O)[C@H](O)[C@H]8O)[C@H]7O[C@@H]7O[C@H](CO)[C@H](O)[C@H](O[C@@H]8O[C@H](CO)[C@@H](O)[C@H](O)[C@H]8O)[C@H]7O)[C@H](O)[C@H]6O)[C@H](O)C[C@]5(C)[C@H]4CC[C@]3(C)[C@H]1[C@@H]2C (stereo not given in full),-7.91%
17,COc1ccc(C(c2ccc(OC)cc2)C(Cl)(Cl)Cl)cc1,-1.01%
18,CN(C)C(=S)SSC(=S)N(C)C,-10.3%
19,CCC1(O)CC(OC2CC(N(C)C)C(O)C(C)O2)c2c(cc3c(c2O)C(=O)c2c(O)ccc(O)c2C3=O)C1C(=O)OC (stereo not given),-0.278%
20,C[C@]12CC[C@H](O)C[C@H]1CC[C@@H]1[C@@H]2[C@H](O)C[C@]2(C)[C@@H](C3=CC(=O)OC3)CC[C@]12O,11.1%
21,C=C[C@H]1CN2CCC1C[C@H]2[C@H](OC(=O)OCC)c1ccnc2ccc(OC)cc12 (stereo not given in full),4.32%
22,CCOP(=S)(OCC)SCCSCC,3.96%
23,CC(=O)O[C@H]1CC[C@]2(C)C3CC[C@]4(C)[C@@H](C5=CC(=O)OC5)[C@@H](OC(C)=O)C[C@]4(O)C3CC[C@@H]2C1 (stereo not given in full),0.446%
24,COc1cc2c3cc1Oc1cc(ccc1O)C[C@@H]1c4c(cc(OC)c(O)c4Oc4ccc(cc4)C[C@H]3N(C)CC2)CCN1C,-17.6%
25,C/C=C(\C)C(=O)OC1CCC2(C)C3CCC4C5(O)CC(O)C6(O)C(CN7CC(C)CCC7C6(C)O)C5(O)CC42OC13O (stereo not given),6.21%
26,COc1ccc2c(c1OC)C(=O)O[C@H]2[C@@H]1c2cc3c(cc2CCN1C)OCO3,-1.62%
27,CN1C[C@H](CNC(=O)OCc2ccccc2)C[C@@H]2c3cccc4c3c(cn4C)C[C@H]21,-7.03%
28,COP(=O)(OC)OC(Br)C(Cl)(Cl)Br (stereo not given),-10.9%
29,COP(=S)(OC)Oc1ccc(Sc2ccc(OP(=S)(OC)OC)cc2)cc1,-4.06%
